In PubChem BioAssay AID485313 (National Center for Advancing Translational Sciences (NCATS), 2010) one finds Potency data, which are given here for 30 compounds.

Screen size: about 320,000 compounds; about 7,600 (2.4%) were called active. A call without a number means that no potency is given here. Inconclusive results (about 3%) are left out. The call rests on the fitted dose curve; in most records, active means well fitted activation curve with a large enough effect; inconclusive means small, poorly fitted or top-dose-only effect; inactive means no such curve, though single readings can be large or run the other way. The sample as a whole holds a higher share of actives than the screen did.
Potency means the concentration at half of the fitted maximal effect.

The assay in a line: qHTS Assay for NPC1 Promoter Activators. Further: nearly all actives have a fitted effect of over 60% in size. As to conditions: Huh7 NPC1 promoter luciferase reporter, 24 h; series mostly up to 9.22 µM. The text has this: NIH Chemical Genomics Center [NCGC] NIH Molecular Libraries Probe Production centers Network [MLPCN] MLPCN Grant: MH089375-01A1 Assay Submitter (PI): Yiannis A. Ioannou NCGC Assay Overview: Niemann Pick Type C (NPC) is a rare neurodegenerative lipidosis that is characterized by lipid storage in the endosomal/lysosomal system. Treatment modalities for this devastating disease are currently non-existent due to the severe obstacles associated with accessing the central nervous system with proteins or genes. The majority of mutations causing NPC disease are missense mutations that are distributed throughout the length of the NPC1 protein, with the most prevalent being the I1061T allele. Although NPC1 mutant proteins may be functional, they are typically trapped in the ER due to misfolding. […] We have developed and optimized a cell based luciferase reporter assay in 1536 well format for the identification of up-regulators of the mutant NPC1 promoter.
The NPC1 promoter is cloned in front of the luciferase reporter gene, therefore NPC promoter activation results in luciferase expression. Frozen stock of the NPC1 promoter transfected Huh7 cells were obtained from the laboratory of Dr. Yiannis Ioannou (The Mount Sinai School of Medicine, New York, NY). Cells were propagated and maintained at NCGC in medium containing RPMI-1640 supplemented with 10% FBS, 2mM L-glutamine, and 50ug/ml penicillin/streptomycin. Cells were harvested in and plated for assays in OP-MEM I reduced-serum medium supplemented with 10% FBS. The Amplite luciferase reporter gene assay kit was purchased from ABD Bioquest and prepared/stored according to manufacturers recommendations. qHTS Assay Setup: 1.#Dispensed 5ul of Huh7 cells stably expressing NPC1-luciferase at a density of 1500 cells per well 1536-well plates. 2.#Incubate cells at 37C, 5% CO2, and 95% humidity for 2 hours. 3.#Transferred 23nl per well of compound in DMSO solution. 4.#Incubated at 37C, 5% CO2, and 95% humidity for 24 hours. 5.#Dispensed 3ul per well of Amplite reagent(ABD Bioquest) per well. 6.#Incubate at ambient for 10 minutes. 7.#Read using the luminescence protocol on the ViewLux plate reader (Perkin Elmer).
A general note: In qHTS, concentration-response curves come from the screen itself.
With `CC(OC(=O)c1ccccc1NCCO)C(=O)Nc1ccnn1C(C)C` (stereo not given), the Potency entry was “inactive”. On to `Nc1ncnc2c1c(I)cn2[C@@H]1C[C@H](N)[C@@H](O)[C@H]1O`, for which the Potency entry was “inactive”.

`O=C(c1ccc(Cl)c(S(=O)(=O)N2CCCCCC2)c1)N1CCN(c2ccc(O)cc2)CC1`: the Potency entry was “inactive”. With `CC1(C)CC(=O)C=C(c2cccc3c2Oc2ccccc2S3)C1` the entry was “inactive”; with `O=C(NCc1cccs1)c1ccc2c(c1)ncn2C1CCCC1`, 3.55 µM (active); with `CCN(CC)S(=O)(=O)c1ccc2[nH]c(=O)cc(C(=O)N(C)C3CCS(=O)(=O)C3)c2c1` (stereo not given), “inactive”. The same measure for `Cc1cccc(C)c1-n1c(C)cc(/C=C2\C(=O)NN(c3ccccc3)C2=O)c1C`: “inactive”. The same measure for `COc1ccccc1N1CC(C(=O)NCCN2C(=O)S/C(=C\c3cccnc3)C2=O)CC1=O` (stereo not given): “inactive”. `Cc1cc(C)cc(OCC(=O)OCC(=O)NC2CCCC2)c1`: the Potency result was “inactive”. The same measure for `O=C(CSc1nc2ncccc2[nH]1)Nc1ccc2c(c1)OCCO2`: “inactive”.

For the compound `CC(OC(=O)c1cc2ccccc2o1)C(=O)Nc1ccc(N2CCOCC2)cc1` (stereo not given), the Potency result was “inactive”. With `O=C(Nc1ccon1)c1sc2ccccc2c1Cl` the figure was 3.98 µM (active); with `O=C(Nc1ccc2c(c1)OCCO2)c1ccoc1`, “inactive”. `COc1ccc(CCNC(=O)COC(=O)C2CC2C)cc1` (stereo not given): the Potency entry is “inactive”. With `CCCCCOC(=O)NCCOC(=O)Nc1ccc(C(=O)OCC)cc1` the entry was “inactive”. The same measure for `Cc1cc(CO)nn1-c1ccc([N+](=O)[O-])cc1`: “inactive”; for `O=C(Nc1nnc(-c2ccccc2F)s1)c1ccccc1F`: 1.58 µM (active). `O=C(C1CC(=O)N(C2CCCC2)C1)N1CCN(c2cccc(C(F)(F)F)c2)CC1` (stereo not given): the Potency entry is “inactive”. With `O=C(CSC(=S)N1CCCCC1)c1c(F)cccc1F` the figure was 1.12 µM (active); with `Cc1cccc(NC(=O)c2ccc3nsnc3c2)c1C`, “inactive”; with `O=C1CC[C@H](O)CCN1[C@H](CSc1ccc(Br)cc1)Cc1ccccc1`, “inactive”. The same measure for `CCN(C(=O)COC(=O)CCOc1cccc(C)c1)c1c(N)n(Cc2ccccc2)c(=O)[nH]c1=O`: “inactive”; for `Nc1ccc(-c2nnc(-c3ccc(-c4ccccc4)cc3)o2)cc1`: 4.47 µM (active); for `NC(=O)COC(=O)/C=C/c1ccc2ccccc2n1`: “inactive”. `Cc1cc(=O)oc2cc(NC(=O)C(C)Oc3ccccc3)ccc12` (stereo not given): the Potency entry is “inactive”. Take `CC(c1ccccn1)N(C)C(=O)c1ccc2nc(Cc3cccc(Cl)c3)oc2c1` (stereo not given): the Potency was 3.98 µM (active). With `Cc1ccc(C(=O)OCC(=O)Nc2ccc(Cl)cn2)cc1S(=O)(=O)N1CCOCC1` the entry was “inactive”; with `COc1ccc(COCC(O)CN2CCC(C(N)=O)CC2)cc1` (stereo not given), “inactive”.

Take `CC1CCCC(NC(=O)c2cc(S(=O)(=O)N3CCCCC3)ccc2Cl)C1C` (stereo not given): the Potency result was “inactive”. The same measure for `CN(C)S(=O)(=O)c1ccc(C(=O)NCC2(N3CCOCC3)CCCCC2)cc1`: “inactive”.
